Assay outcomes (PubChem)
The list is a sample of the results.
aSyn UTR act: Activators via SNCA 5'UTR binding, MLPCN | hit rate 7.1% among 300,000 | AID 1814, 2009 | activity score, % (tested at 7.5 µM), hits read low | alpha-synuclein 5'UTR reporter, activators screen; in the data active means activity score below about -60%
* hit, by the source's call.

SMILES | aSyn UTR act
O=C(Nc1ccccc1F)c1coc(=O)c(Br)c1 | -62*
O=C(Nc1ccc(SC(F)F)cc1)c1ccc2nccnc2c1 | -218*
Cn1cccc1-c1nc2ccccc2[nH]1 | -114*
CCOc1ccc2nc(NC(=O)CSc3nnc(-c4ccncc4)n3CC3CCCO3)sc2c1 (stereo not given) | -76*
Cc1ccc(-n2nnc(-c3nccs3)n2)cc1 | 95
COc1ccc(NC(=S)c2ccccc2)cc1 | -148*
COc1ccc(-c2csc(NC(=O)c3ccco3)n2)cc1 | -241*
COc1ccc(/C=N/Nc2snc(SC)c2C#N)cc1OC | -146*
COC(=O)c1ccc2nc(NC(=O)C(C)(C)C)sc2c1 | 60
O=C(N/N=C/C(Br)=C/c1ccccc1)c1cccs1 | -366*
Cc1ccc(NC(=O)O/N=C/c2c(C)nn(C(C)(C)C)c2C)cc1Cl | 77
N/C(=N\OCc1ccccc1)c1nonc1N | -98*
COc1ccc(C(=O)C(CCC(CNC(C)(C)C)C(=O)c2ccc(OC)cc2)CNC(C)(C)C)cc1 (stereo not given) | 65
CCc1ccc(N(C(=O)c2csnn2)C(C(=O)NC(C)(C)C)c2ccccn2)cc1 (stereo not given) | -102*
COc1ccc(C(=O)Nc2nc3ccccc3s2)cc1OC | -212*
Clc1cccc2sc(N3CCCCC3)nc12 | -109*
Cn1cccc1C(=O)NNC(=O)COc1ccccc1F | -87*
O=C(O)c1ccc(N/N=C/c2ccc(OC(=O)c3ccccc3Cl)cc2)cc1 | 57
O=C(O)c1ccc(-c2noc(-c3ccc(F)cc3)n2)cc1 | -93*
Cc1nn(-c2ccccc2)c(C)c1Cc1ccc(O)cc1 | -117*
Cc1cc(C)cc(NC(=O)/C=C/c2ccc([N+](=O)[O-])s2)c1 | -244*
O=[N+]([O-])c1ccccc1/C=C/C=N/N1CCCCC1 | -205*
C/C(=N\Nc1ccccc1C(=O)O)c1ccncc1 | -132*
CCOC(=O)Nc1nc(-c2ccccc2)c(C(=O)c2ccccc2)s1 | 117
Cc1csc2ncnc(N3CCN(C(=S)Nc4ccc(C(F)(F)F)cc4)CC3)c12 | 56
SMILES | aSyn UTR act
COc1ccc(CN(C(=O)c2cc3ccccc3oc2=O)C2CCS(=O)(=O)C2)cc1OC (stereo not given) | -115*
CCC(NC(=O)c1cc(COc2ccc(OC)cc2Cl)on1)c1ccncc1 (stereo not given) | -71*
O=C(NC(=S)Nc1ccccc1O)c1ccc(Cl)cc1Cl | -106*
COc1cccc(NC(=O)c2cccc(OC)c2OC)c1 | -168*
COc1cccc2cc(C(=O)Nc3cccc(C)n3)c(=O)oc12 | -167*
Cc1nc(N)sc1-c1csc(Nc2ccccn2)n1 | -168*
O=C(Nc1nc2ccc([N+](=O)[O-])cc2s1)C1CCCO1 (stereo not given) | -153*
O=C(Cn1cnc2ccccc2c1=O)c1ccc2c(c1)OCCO2 | -130*
Cc1ccccc1NC(=O)c1ccc2ccccc2c1 | -150*
COc1cccc2cc(C(=O)NCc3ccccc3Cl)c(=O)oc12 | -101*
O=C(NCc1ccccc1)C1=C[C@@H](c2csc3ccccc23)C[C@@H](OCCCCO)O1 | 95
COc1cccc(N/C=C/C(=O)c2ccc(Br)cc2)c1 | -117*
Cc1cccc(C)c1N=C1SC(CC(=O)Nc2c(C)cccc2C)C(=O)N1CCc1ccccn1 (stereo not given) | 67
Nc1c(N=Nc2cccc(Cl)c2)c(=O)[nH]n1-c1ccccc1 | -66*
O=C(CNC(=O)c1cccc(F)c1)N/N=C/c1ccc([N+](=O)[O-])s1 | -105*
Fc1cccc(CSc2nc3ccncc3[nH]2)c1 | -80*
N=c1oc2ccccc2cc1C(=O)NC1CCCCCC1 | -116*
O=S(=O)(Nc1ccc2c(c1)OCCO2)c1cccs1 | -91*
Cn1cccc1-c1nc2ccc(NC(=O)c3cccs3)cc2[nH]1 | -115*
CCOC(=O)c1cnc2cc(-c3ccc(C(C)(C)C)cc3)nn2c1N | -232*
CNC(=O)c1cc2c(cn1)[nH]c1ccccc12 | -98*
O=C(CN1CC[n+]2c(-c3cccs3)csc21)c1ccc(-c2ccccc2)cc1 | -65*
Cc1ccc2[nH]c3c(NCCCN4CCCC4=O)ncnc3c2c1 | -77*
Cc1c(CCC(=O)N2CCC(C(=O)O)CC2)c(=O)oc2cc3oc4c(c3cc12)CCCC4 | 74
Cc1ccc(NC(=O)Cc2cccs2)cc1Cl | -116*
SMILES | aSyn UTR act
COc1cc2nc(Nc3cccc(F)c3)nc(N)c2cc1OC | -93*
CC(C)(C)c1csc(NC(=O)C2=COCCO2)n1 | -107*
O=C(NCc1cccs1)c1cc2c(s1)CCCC2 | -142*
COC(=O)c1ccccc1NC(=O)CC(=O)Nc1ccccc1C(=O)OC | -64*
O=C(CSc1ccc(Br)cc1)N1CCOCC1 | -65*
COc1cccc(C(=O)N/N=C/C(Br)=C/c2ccccc2)c1 | -135*
COc1cc2c(c(OC)c1OC)-c1ccc(N(C)CC(OC)OC)c(=O)cc1[C@@H](NC(C)=O)CC2 | 84
COc1ccc(NC(=O)Cn2nnc(-c3ccccc3NC(=O)c3ccco3)n2)cc1 | -117*
O=C(/C(=C(\[O-])c1ccccc1)[n+]1ccc2ccccc2c1)c1ccc(Cl)cc1 | -63*
COc1ccc(OCc2cc(C(=O)N(C)Cc3cc(C)no3)no2)c(Cl)c1 | -182*
COc1ccccc1C(=O)Nc1ccc(-c2nnn(CC(=O)N3CCN(C(=O)c4ccco4)CC3)n2)cc1 | -79*
CCOc1ccc(-c2cc(C(=O)N3CCC(C)CC3)c3ccccc3n2)cc1 | -128*
Cc1ccc2c(c1)C(N1CCCC1=O)CC(c1ccco1)N2 (stereo not given) | -171*
CCOc1ccc(C(=O)c2ccc(OCC)c(N)c2)cc1N | -70*
O=C(NCCc1ccccc1)c1cccnc1 | -99*
Cc1nnc(NC(=O)Nc2cccc(Cl)c2)s1 | -122*
c1ccc(Nc2nc(-c3ccccc3)ns2)cc1 | -144*
O=[N+]([O-])c1ccccc1N/N=C\c1ccccc1Cl | -209*
O=C(Nc1ccc(Cl)c(C(F)(F)F)c1)C(=O)N1CCCCC1 | -67*
CNc1nnc(-c2ccc(OC)cc2)s1 | -75*
c1ccc(COc2ccc(OCCOCCn3cncn3)cc2)cc1 | -117*
COc1ccc(Nc2ccc3c(c2)=NC2(CCCCC2)[N+]=3[O-])cc1 | -87*
CC(C)(C)c1ccc(Oc2ccc(N)cn2)cc1 | 87
Cc1ccn2cc(CSc3ccccc3)nc2c1 | -88*
CCOC(=O)c1c(-c2ccccc2)cn2c(C)cc(C)nc12 | -150*
SMILES | aSyn UTR act
COc1ccc(CC(=O)O/N=C(\N)c2ccc(OC)cc2)cc1 | -86*
COc1cc(-c2nc(-c3ccccn3)no2)cc(OC)c1OC | -163*
CN(C)C(CNC(=O)c1ccc2ccccc2c1)c1ccco1 (stereo not given) | -62*
O=C(Cn1nnc(-c2ccc(NC(=O)c3ccccc3F)cc2)n1)NCc1ccc(F)cc1 | -66*
N#Cc1ccccc1OCc1nnc(-c2ccccc2Br)o1 | -178*
CCOC(=O)CSc1nc(-c2ccc3c(c2)OCO3)ccc1C#N | -113*
Cc1ccc(N2C(=O)c3ccc(N)cc3C2=O)cc1 | -182*
COc1ccc2sc(NC(=O)CC(C)C)nc2c1 | -120*
COCc1ccc(C(=O)N(C)CC2CCCN(CCc3ccc(OC)cc3)C2)o1 (stereo not given) | -123*
